# Assay results from publication PMC11062922 (Nature Chemical Biology, 2023).
# Like-named read-outs stand apart in the source and are kept apart here.
# How the values were obtained:
# Design in all cases: species or system human, MV4-11 + K-562 + COLO205 + SK-N-BE2 + OVCAR-8
# [1] = tested on: AGK; details: read-out: apparent Kd, compound concentrations: 100 nM and 1000 nM (sheet 'Samples'), n = 1
# [2] = tested on: ARAF; details: read-out: apparent Kd, compound concentrations: 100 nM and 1000 nM (sheet 'Samples'), n = 1
# [3] = tested on: BMPR1A; details: read-out: apparent Kd, n = 1
# [4] = tested on: BRAF; details: read-out: apparent Kd, compound concentrations: 100 nM and 1000 nM (sheet 'Samples'), n = 1
# [5] = tested on: DCK; details: read-out: apparent Kd, compound concentrations: 100 nM and 1000 nM (sheet 'Samples'), n = 1
# [6] = tested on: ERBB3; details: read-out: apparent Kd, compound concentrations: 100 nM and 1000 nM (sheet 'Samples'), n = 1
# [7] = tested on: FECH; details: read-out: apparent Kd, compound concentrations: 100 nM and 1000 nM (sheet 'Samples'), n = 1
# [8] = tested on: IGF1R; details: read-out: apparent Kd, compound concentrations: 100 nM and 1000 nM (sheet 'Samples'), n = 1
# [9] = tested on: INSR; details: read-out: apparent Kd, compound concentrations: 100 nM and 1000 nM (sheet 'Samples'), n = 1
# [10] = tested on: LIMK2; details: read-out: apparent Kd, n = 1
# [11] = tested on: MAP2K3; details: read-out: apparent Kd, compound concentrations: 100 nM and 1000 nM (sheet 'Samples'), n = 1
# [12] = tested on: MAP3K12; details: read-out: apparent Kd, compound concentrations: 100 nM and 1000 nM (sheet 'Samples'), n = 1
# [13] = tested on: MAP3K2; details: read-out: apparent Kd, compound concentrations: 100 nM and 1000 nM (sheet 'Samples'), n = 1
# [14] = tested on: MAP3K5; details: read-out: apparent Kd, compound concentrations: 100 nM and 1000 nM (sheet 'Samples'), n = 1
# [15] = tested on: NEK2; details: read-out: apparent Kd, compound concentrations: 100 nM and 1000 nM (sheet 'Samples'), n = 1
# [16] = tested on: PIK3C2B; details: read-out: apparent Kd, compound concentrations: 100 nM and 1000 nM (sheet 'Samples'), n = 1
# [17] = tested on: ACVR2B; details: read-out: apparent Kd, n = 1
# [18] = tested on: TESK2; details: read-out: apparent Kd; compound concentrations:100 nM and 1000 nM (sheet 'Samples'); n = 1
# [19] = tested on: PRKCA; details: compound concentrations:0.3nM, 1nM, 3nM, 10nM, 30nM, 100nM, 300nM, 1000nM,R2:0.94698851760637903,slope:2.0520697350296202,EC50 Standard Error, by the legend:Standard error of the EC50 estimation as provided by the drc package.
# [20] = tested on: PRKACG; details: compound concentrations:0.3nM, 1nM, 3nM, 10nM, 30nM, 100nM, 300nM, 1000nM,R2:0.71933853436235096,slope:7.8735043887932097,EC50 Standard Error, by the legend:Standard error of the EC50 estimation as provided by the drc package.
# [21] = compound concentrations:100 nM and 1000 nM (sheet 'Samples')
# 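For EC50 in this document: competition pulldown with Kinobeads ε in cell lysates, inhibitor preincubated 45 min at 4 °C, bound kinases quantified by LC–MS/MS against DMSO control.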
# 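For Kd in this document: competition pulldown with Kinobeads ε in cell lysates, inhibitor preincubated 45 min at 4 °C, bound kinases quantified by LC–MS/MS against DMSO control.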
structure (smiles),measurement,setting,value
Cn1ncc2c(N)ncnc21 [SKF-18267],potency estimated from few doses,[1]; CATDS: 3.9029734313372399E-3,1420 nM
same,potency estimated from few doses,[2]; CATDS: 4.8255610001080402E-3,874 nM
same,potency estimated from few doses,"[3]; compound concentrations: 100 nM and 1000 nM (sheet 'Samples'), CATDS: 5.9129989995003003E-3",595 nM
same,potency estimated from few doses,[4]; CATDS: 3.54255463702716E-3,1870 nM
same,potency estimated from few doses,[5]; CATDS: 4.5565133541076702E-3,987 nM
same,potency estimated from few doses,[6]; CATDS: 3.9998602619286698E-3,1340 nM
same,potency estimated from few doses,[7]; CATDS: 4.0094324755209198E-3,1330 nM
same,potency estimated from few doses,[8]; CATDS: 4.3813441316225901E-3,1080 nM
same,potency estimated from few doses,[9]; CATDS: 4.5573832930641796E-3,986 nM
same,potency estimated from few doses,"[10]; compound concentrations: 100 nM and 1000 nM (sheet 'Samples'), CATDS: 3.7102033319592401E-3",1630 nM
same,potency estimated from few doses,[11]; CATDS: 4.14742483783686E-3,1220 nM
same,potency estimated from few doses,[12]; CATDS: 4.9126246890692504E-3,843 nM
same,potency estimated from few doses,[13]; CATDS: 4.2783500511549997E-3,1140 nM
same,potency estimated from few doses,[14]; CATDS: 4.32123334572214E-3,1110 nM
same,potency estimated from few doses,[15]; CATDS: 4.6073088162857699E-3,964 nM
same,potency estimated from few doses,[16]; CATDS: 6.2624130491241497E-3,539 nM
Cc1ccc(Nc2ccnc(Nc3ccc4c(c3)CS(=O)(=O)C4)n2)cc1O.Cl [GW579362A],potency estimated from few doses,"[17]; compound concentrations: 100 nM and 1000 nM (sheet 'Samples'), CATDS: 0.34366648341671902",12.4 nM
Cc1cccc(-c2nc(Nc3ccncc3)c3sccc3n2)n1 [GW869641X],potency estimated from few doses,[18],1880 nM
Cc1cccc(Nc2nc(N[C@H]3CCCC[C@H]3N)ncc2C(N)=O)c1.Cl [GSK986310C],EC50,[19],446 nM
same,Kd,[19]; read-out: apparent Kd,272 nM
COc1ccc(Nc2ncc(C#N)c(Nc3ccccc3C(N)=O)n2)cc1N1CCN(C)CC1.Cl [GSK1558669A],potency estimated from few doses,[8]; CATDS: 6.9220248980982396E-3,752 nM
same,potency estimated from few doses,[9]; CATDS: 7.0439666537016601E-3,692 nM
same,potency estimated from few doses,[15]; CATDS: 6.7574361761292799E-3,849 nM
CCn1c(-c2nonc2N)nc2c(C#CC(C)(C)O)nc(OCCNC)cc21.Cl [GSK949675A],EC50,[20],303 nM
same,Kd,[20]; read-out: apparent Kd,262 nM
O=C1N=C(NCCCc2ccccc2)S/C1=C\c1ccc2ncccc2c1 [RO4493941-000],potency estimated from few doses,[7]; CATDS: 5.9450857327724899E-2,1950 nM
Nc1nc(Nc2ccccc2)cc(-c2ccc3c(N)n[nH]c3c2)n1 [GSK2225749A],potency estimated from few doses,[18],1620 nM
CNCc1ccc(-c2cc(-c3nc(-c4ccc(S(=O)(=O)C(C)C)cc4)cnc3N)on2)cc1 [VE-822],potency estimated from few doses,[3]; [21],764 nM
O=C(O)C(F)(F)F.O=C(O)C(F)(F)F.O=c1[nH]ccc2nc(N[C@@H]3CCCNC3)nc(Nc3ccc(S(=O)(=O)N4CCOCC4)cc3)c12.O=c1[nH]ccc2nc(N[C@@H]3CCCNC3)nc(Nc3ccc(S(=O)(=O)N4CCOCC4)cc3)c12 [GSK2177277A],potency estimated from few doses,[11]; CATDS: 6.4169710439364001E-3,1550 nM
same,potency estimated from few doses,[13]; CATDS: 7.1783793001346102E-3,889 nM
Cl.Cl.NC(CNC(=O)c1cc(Br)c(-c2ccnc3[nH]ccc23)s1)c1ccccc1.NC(CNC(=O)c1cc(Br)c(-c2ccnc3[nH]ccc23)s1)c1ccccc1 (stereo not shown) [GSK1322949A],potency estimated from few doses,[1]; CATDS: 3.3484364918531399E-2,953 nM
same,potency estimated from few doses,[2]; CATDS: 6.3043035692660204E-2,316 nM
same,potency estimated from few doses,[12]; CATDS: 3.2066551551393298E-2,1040 nM
CNc1cc(-c2ccc3c(N)n[nH]c3c2)nc(N)n1 [GSK2224810A],potency estimated from few doses,[17]; [21],1190 nM
CCn1c(-c2cccnc2O)nc2cnccc21 [SB-736715],potency estimated from few doses,[5]; CATDS: 1.18043457558384E-2,2290 nM
CC(C)Oc1ccc2c(-c3ccnc(Nc4ccc(N5CCN(C)CC5)cc4)n3)cnn2n1 [GW696155X],potency estimated from few doses,[10]; [21],883 nM
CNCC1CCn2c(c(C3=C(c4cn(C)c5ccccc45)C(=O)NC3=O)c3ccccc32)C1 (stereo not shown) [RO0318676-000],potency estimated from few doses,[4]; CATDS: 2.6106742003508401E-2,2340 nM
CC(C)N1CC(=O)N(C)c2cnc(Nc3cccc(S(=O)(=O)CCN4CCOCC4)c3)nc21 [BI00009348],potency estimated from few doses,[14]; CATDS: 5.27372855942096E-2,1550 nM
CNc1nccc(-c2ccc3c(N)n[nH]c3c2)n1 [GSK2206003A],potency estimated from few doses,[6]; CATDS: 5.0565668903585798E-2,1580 nM
CCC(CC)(CC)n1cnc2c(N)ncnc21 [SKF-97620],potency estimated from few doses,[16]; CATDS: 4.5061031673298398E-2,395 nM
